In PubChem BioAssay (NCI):
Several values for one entry are separate records, joined by “and”; a condition that tells them apart may be missing. Identical values can stand only once. This is part of a sample that, as a whole, favours compounds with a hit. Of some 83,000 tested, about 20% had one in any assay.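 Results are percent growth after 48 hours of single-concentration exposure. 100 means growth as in untreated cells, lower positive values show inhibition; negative values down to -100 show cell death.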 Activity calls are given as the source filed them. The calls were made as follows: active = growth percent below 10; inactive = the rest.

tested on: MCF7 breast; test: NCI-60 one-dose screen, 48 h (100 = growth as untreated, 0 = no growth, -100 = all killed); details: 10 µM unless noted

Question: How did the growth turn out when `CCCCOC(=O)C1CN2C(=NC1(C(F)(F)F)C(F)(F)F)Sc1ccccc12` (stereo not drawn) was run?
Answer: Its growth is 6.83% [100 µM] (active) and 25.5% [100 µM] (inactive).

Question: How did the growth turn out when `CC(=O)O[C@@H]1C[C@@]2(C)[C@@H]3CC=C4[C@@H](C[C@H](O)C(=O)C4(C)C)[C@]3(C)C(=O)C[C@]2(C)[C@H]1[C@@](C)(O)C(=O)/C=C/C(C)(C)OC(C)=O` was run?
Answer: The growth was -52.5% [100 µM] (active) and -100% [100 µM] (active).

Question: For `N#CC12COC3(CCCCC3C1(C#N)C#N)OC2=N` (stereo not drawn), which growth is on record?
Answer: Its growth is -25.8% [100 µM] (active).

Question: With `CC(C)(C)c1cc(C2COC(=O)COCC(=O)OCCOCCOCCO2)cc(C(C)(C)C)c1O` (stereo not drawn) as the compound, how does the growth read?
Answer: The growth was 64.9% [100 µM] (inactive) and 75.7% [100 µM] (inactive).

Question: `N#Cc1c(SCc2ccccc2)nc(-c2ccccc2)[nH]c1=S` was tested. Which growth did it give?
Answer: The growth was 3.22% [100 µM] (active) and -27% [100 µM] (active).

Question: How did the growth turn out when `COc1ccc(CC2c3cc(OC)c(OC)c(OC)c3CC[N+]2(C)C)cc1Oc1ccc(CC2c3cc4c(c(OC)c3CCN2C)OCO4)cc1` (stereo not drawn) was run?
Answer: Its growth is 69.2% [100 µM] (inactive) and 5.51% [100 µM] (active).

Question: `CCOC(=O)c1nc2cc(C(F)(F)F)ccc2nc1Nc1ccc(F)cc1` was tested. Which growth did it give?
Answer: Its growth is 34% [100 µM] (inactive) and 3.76% [100 µM] (active).

Question: For `C#CCn1c2c(c3ccccc3c1=O)C(=O)c1ccccc1-2`, which growth is on record?
Answer: Its growth is 11.6% [100 µM] (inactive) and 10.4% [100 µM] (inactive).

Question: Which growth does the source give for `CC1(C)CCCC(C)(C2CCC3(C)C2C(O)CC2C4(C)CCC(O)C(C)(C)C4C(O)CC23C)O1` (stereo not drawn) here?
Answer: Its growth is -19.1% [100 µM] (active) and -85.7% [100 µM] (active).

Question: Which growth does the source give for `CC(=O)c1cc2c(s1)C(=O)c1ccsc1C2=O` here?
Answer: The growth was -62.9% [100 µM] (active) and -100% [100 µM] (active).

Question: For `N#Cc1cnn2c1n[n+]([O-])c1ccc(Cl)cc12`, which growth is on record?
Answer: The growth was 9.63% [100 µM] (active) and -99.2% [100 µM] (active).

Question: With `C[C@]12CC[C@@H]3c4cc(Br)c(O)c(Br)c4CC[C@H]3[C@@H]1CC(Br)C2=O` (stereo partly drawn) as the compound, how does the growth read?
Answer: Its growth is -71.4% [100 µM] (active) and -70.2% [100 µM] (active).

Question: `CN(C)CCNc1ccc(NCC[N+](C)(C)Cc2ccc([N+](=O)[O-])cc2)c2c1C(=O)c1c(O)ccc(O)c1C2=O` was tested. Which growth did it give?
Answer: Its growth is 24.2% [100 µM] (inactive) and -30.3% [100 µM] (active).
